According to the supplement of paper PMC13380429:
A number with no mark means an inactive call.

system: Vero E6 infected with SARS-CoV-2; experiment: SARS-CoV-2 infection rate relative to infected DMSO; higher = more infection, active = 60 or less; details: 24 h

Compound | SARS-CoV-2 infection rate [%]
O=C(Nc1ccccc1)c1cc([N+](=O)[O-])ccc1Cl (10 µM) | 94.5
N#Cc1ccc(Cn2cncc2CN2CCN(c3cccc(Cl)c3)C(=O)C2)cc1 (10 µM) | 95
Cc1cc(-c2ccccc2)nnc1NCCN1CCOCC1 [minaprine] (10 µM) | 103
Cc1cccc(-c2[nH]c(C(C)(C)C)nc2-c2ccc3c(c2)OCO3)n1 (10 µM) | 115
COc1cc(C(=O)N2CCC(N3CCN(C)CC3)CC2)ccc1Nc1ncc2c(n1)N(C)c1ccccc1C(=O)N2C (0.833333 µM) | 100
CC(C)(C)c1ccc(S(=O)(=O)/C=C/C#N)cc1 (0.833333 µM) | 89.5
NC(=O)c1cccc2cn(-c3ccc([C@@H]4CCCNC4)cc3)nc12 [niraparib] (0.833333 µM) | 102
C#C[C@]1(O)CC[C@H]2[C@@H]3CCC4=CC(=NO)CC[C@@H]4[C@H]3CC[C@@]21CC (mixture of isomers) [norelgestromin] (10 µM) | 108
CCCn1c(=O)c2[nH]c(-c3cnn(Cc4cccc(C(F)(F)F)c4)c3)nc2n(CC)c1=O (10 µM) | 103
O=C(O)C(=O)CBr [3-bromopyruvate] (10 µM) | 111
CCCN1CCO[C@@H]2c3cc(O)ccc3OC[C@H]21 (10 µM) | 87
C=C1C(=O)O[C@@H]2[C@H]3O[C@]3(C)CC/C=C(\C)CC[C@@H]12 [parthenolide-(alternate-stereo)] (0.833333 µM) | 106
O=[N+]([O-])c1ccc2nc(COCc3nc4ccc([N+](=O)[O-])cc4[nH]3)[nH]c2c1 (10 µM) | 94.5
O=c1[nH]c2cc(C(F)(F)F)c(N3CCOCC3)cc2n(CP(=O)(O)O)c1=O (10 µM) | 99
CCC(COC(=O)c1cc(OC)c(OC)c(OC)c1)(c1ccccc1)N(C)C (stereo unspecified) [trimebutine] (10 µM) | 91
CCCCS(=O)(=O)N[C@@H](Cc1ccc(OCCCCC2CCNCC2)cc1)C(=O)O [tirofiban] (10 µM) | 110

Compound | SARS-CoV-2 infection rate [%]
OCCOCCN1CCN(C(c2ccccc2)c2ccc(Cl)cc2)CC1 (stereo unspecified) [hydroxyzine] (10 µM) | 104
N[C@@]1(C(=O)O)CC[C@H]2[C@H](C(=O)O)[C@H]21 [eglumetad] (10 µM) | 114
CN(C)N(C)C(=O)[C@@]1(Cc2ccccc2)CCCN(C(=O)[C@@H](Cc2c[nH]c3ccccc23)NC(=O)C(C)(C)N)C1 [anamorelin] (10 µM) | 98.5
CCCCCN(CCCOC)C(=O)[C@@H](CCC(=O)O)NC(=O)c1ccc(Cl)c(Cl)c1 [dexloxiglumide] (10 µM) | 107
Cc1c(OCC(F)(F)F)ccnc1C[S+]([O-])c1nc2ccccc2[nH]1 (stereo unspecified) [lansoprazole] (10 µM) | 99
CC(C)C(=O)c1c(C(C)C)nn2ccccc12 [ibudilast] (10 µM) | 97
CN(C(=O)Cc1ccccc1)[C@H](CN1CCCC1)c1ccccc1 (10 µM) | 102
CCN(CC)CCCCN1c2ccccc2Oc2ccc(Cl)cc21 (0.833333 µM) | 93
O=C(O)C(F)(F)C(F)(F)C(F)(F)C(F)(F)C(F)(F)C(F)(F)C(F)(F)F [ammonium-perfluorocaprylate] (10 µM) | 112
CC1(COc2ccc(CC3SC(=O)NC3=O)cc2)CCCCC1 (stereo unspecified) [ciglitazone] (10 µM) | 110
COc1cc(C(=O)NCC2(N(C)C)CCCC2)cc(OC)c1OCc1ccccc1 (10 µM) | 77.5
COc1cc(NC(C)CCCN)c2ncccc2c1 (stereo unspecified) [primaquine] (10 µM) | 76.5
COc1ncc2cc(C(=O)Nc3cc(C(=O)NCc4cccc(Cl)c4)ccc3Cl)c(=O)[nH]c2n1 (10 µM) | 110
NC(=O)c1ccc([N+](=O)[O-])cc1Cl [aklomide] (10 µM) | 114
C[C@]12C/C(=C/O)C(=O)C[C@@H]1CC[C@@H]1[C@@H]2CC[C@@]2(C)[C@H]1CC[C@]2(C)O [Oxymetholone] (10 µM) | 120
